# Measurements taken from the supplement of paper PMC7411054.
# Where a name gives a salt, the structure may show the parent alone.
# Experiments:
# Settings in all cases: treatment time: 24 h
# A549-ACTB-RAB5A [1] = test: lowest phenotypically active concentration; higher = less potent
# Outline: (§1)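 After 24 h at 0.3, 1, 3 or 9 µM, with four wells per treatment, fifteen gene-edited A549, HepG2 and WPMY1 reporter lines carrying BFP, GFP and RFP/FusionRed were imaged live. Each well's live-cell features were expressed relative to solvent control wells. Deviation required ≥3 of 4 wells past the 95th percentile of control Euclidean distances, and reproducibility a median replicate Pearson correlation over the 95th percentile of non-replicates. Phenotypic activity rested on both.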
# A549-CANX-COX4 [2] = test: as above
# Outline: as §1
# A549-GM130-SQSTM1 [3] = test: as above
# Outline: as §1
# A549-TP53BP1-CLTA [4] = test: as above
# Outline: as §1
# A549-TUBA1B-RELA [5] = test: as above
# Outline: as §1
# A549-ACTB-RAB5A [6] = test: phenotypically active (imaging signature differs from DMSO and reproducible) at any of 0.3-9 uM (binary (1 = active, 0 = inactive)); higher = active
# Outline: as §1
# A549-CANX-COX4 [7] = test: as above
# Outline: as §1
# A549-GM130-SQSTM1 [8] = test: as above
# Outline: as §1
# A549-TP53BP1-CLTA [9] = test: as above
# Outline: as §1
# A549-TUBA1B-RELA [10] = test: as above
# Outline: as §1
# HepG2-ACTB-RAB5A = test: as above
# Outline: as §1
# HepG2-CANX-COX4 = test: as above
# Outline: as §1
# HepG2-GM130-SQSTM1 = test: as above
# Outline: as §1
# HepG2-TP53BP1-CLTA = test: as above
# Outline: as §1
# HepG2-TUBA1B-RELA = test: as above
# Outline: as §1
# WPMY1-ACTB-RAB5A = test: as above
# Outline: as §1
# WPMY1-CANX-COX4 = test: as above
# Outline: as §1
# WPMY1-GM130-SQSTM1 = test: as above
# Outline: as §1
# WPMY1-TP53BP1-CLTA = test: as above
# Outline: as §1
# WPMY1-TUBA1B-RELA = test: as above
# Outline: as §1
Structure (SMILES),lowest phenotypically active concentration (A549-ACTB-RAB5A [1]) [µM],lowest phenotypically active concentration (A549-CANX-COX4 [2]) [µM],lowest phenotypically active concentration (A549-GM130-SQSTM1 [3]) [µM],lowest phenotypically active concentration (A549-TP53BP1-CLTA [4]) [µM],lowest phenotypically active concentration (A549-TUBA1B-RELA [5]) [µM],phenotypically active (A549-ACTB-RAB5A [6]),phenotypically active (A549-CANX-COX4 [7]),phenotypically active (A549-GM130-SQSTM1 [8]),phenotypically active (A549-TP53BP1-CLTA [9]),phenotypically active (A549-TUBA1B-RELA [10]),phenotypically active (HepG2-ACTB-RAB5A),phenotypically active (HepG2-CANX-COX4),phenotypically active (HepG2-GM130-SQSTM1),phenotypically active (HepG2-TP53BP1-CLTA),phenotypically active (HepG2-TUBA1B-RELA),phenotypically active (WPMY1-ACTB-RAB5A),phenotypically active (WPMY1-CANX-COX4),phenotypically active (WPMY1-GM130-SQSTM1),phenotypically active (WPMY1-TP53BP1-CLTA),phenotypically active (WPMY1-TUBA1B-RELA)
CC[C@H](CO)Nc1nc(NCc2ccc(-c3ccccn3)cc2)c2ncn(C(C)C)c2n1,≤ 0.3,≤ 0.3,≤ 0.3,≤ 0.3,≤ 0.3,1 (active),1 (active),1 (active),1 (active),1 (active),1 (active),1 (active),1 (active),1 (active),1 (active),1 (active),1 (active),1 (active),1 (active),1 (active)
CO[C@H]1C[C@@H]2CC[C@@H](C)[C@@](O)(O2)C(=O)C(=O)N2CCCC[C@H]2C(=O)O[C@H]([C@H](C)C[C@@H]2CC[C@@H](OC(=O)C(C)(CO)CO)[C@H](OC)C2)CC(=O)[C@H](C)C=C(C)[C@@H](O)[C@@H](OC)C(=O)[C@H](C)C[C@H](C)C=CC=CC=C1C [Temsirolimus],≤ 0.3,≤ 0.3,≤ 0.3,3,≤ 0.3,1 (active),1 (active),1 (active),1 (active),1 (active),1 (active),1 (active),1 (active),1 (active),1 (active),1 (active),1 (active),1 (active),1 (active),1 (active)
CN(C)CCCNc1c2c(=O)n(C)c(=O)nc-2n(C)c2ccccc12,9,9,9,9,9,1 (active),1 (active),1 (active),1 (active),1 (active),1 (active),1 (active),1 (active),1 (active),1 (active),1 (active),1 (active),1 (active),1 (active),1 (active)
CCN(CCO)CCCOc1ccc2c(Nc3cc(CC(=O)Nc4cccc(F)c4)n[nH]3)ncnc2c1 [barasertib-HQPA],≤ 0.3,≤ 0.3,≤ 0.3,≤ 0.3,≤ 0.3,1 (active),1 (active),1 (active),1 (active),1 (active),1 (active),1 (active),1 (active),1 (active),1 (active),1 (active),1 (active),1 (active),1 (active),1 (active)
Cc1cc(Nc2ncc3c(n2)N(C)C(=O)N(c2cc(NC(=O)c4cccc(C(F)(F)F)c4)ccc2C)C3)n(C)n1 [Pluripotin],≤ 0.3,≤ 0.3,≤ 0.3,≤ 0.3,≤ 0.3,1 (active),1 (active),1 (active),1 (active),1 (active),1 (active),1 (active),1 (active),1 (active),1 (active),1 (active),1 (active),1 (active),1 (active),1 (active)
CN1CCC(=C2c3ccccc3CC(=O)c3sccc32)CC1 [ketotifen],9,9,9,9,9,1 (active),1 (active),1 (active),1 (active),1 (active),1 (active),1 (active),1 (active),1 (active),1 (active),1 (active),1 (active),1 (active),1 (active),1 (active)
COc1ccc(N(C)c2nc(C)nc3ccccc23)cc1 [MPC 6827 hydrochloride],≤ 0.3,≤ 0.3,≤ 0.3,1,≤ 0.3,1 (active),1 (active),1 (active),1 (active),1 (active),1 (active),1 (active),1 (active),1 (active),1 (active),1 (active),1 (active),1 (active),1 (active),1 (active)
COc1cc(/C=C/c2ccc(OC)cc2OC)cc(OC)c1,3,1,3,1,3,1 (active),1 (active),1 (active),1 (active),1 (active),1 (active),1 (active),1 (active),1 (active),1 (active),1 (active),1 (active),1 (active),1 (active),1 (active)
Cc1ccc(NC(=O)c2ccc(CN3CCN(C)CC3)cc2)cc1Nc1nc(-c2cccnc2)cs1 [masitinib],3,9,3,9,3,1 (active),1 (active),1 (active),1 (active),1 (active),1 (active),1 (active),1 (active),1 (active),1 (active),1 (active),1 (active),1 (active),1 (active),1 (active)
C/C=C1\NC(=O)[C@H]2CSSCCC=C[C@H](CC(=O)N[C@H](C(C)C)C(=O)N2)OC(=O)[C@H](C(C)C)NC1=O,≤ 0.3,≤ 0.3,≤ 0.3,≤ 0.3,≤ 0.3,1 (active),1 (active),1 (active),1 (active),1 (active),1 (active),1 (active),1 (active),1 (active),1 (active),1 (active),1 (active),1 (active),1 (active),1 (active)
CCNC(=O)c1noc(-c2cc(C(C)C)c(O)cc2O)c1-c1ccc(CN2CCOCC2)cc1,≤ 0.3,≤ 0.3,≤ 0.3,≤ 0.3,≤ 0.3,1 (active),1 (active),1 (active),1 (active),1 (active),1 (active),1 (active),1 (active),1 (active),1 (active),1 (active),1 (active),1 (active),1 (active),1 (active)
C=CC(=O)N1CCC[C@@H](n2nc(-c3cccc(C(=O)Nc4ccc(C(C)C)c(C)c4)c3)c3c(N)ncnc32)C1,3,3,3,3,1,1 (active),1 (active),1 (active),1 (active),1 (active),1 (active),1 (active),1 (active),1 (active),1 (active),1 (active),1 (active),1 (active),1 (active),1 (active)
COc1c(C)cnc(Cn2cc(C#CCC(C)(C)O)c3c(Cl)nc(N)nc32)c1C,≤ 0.3,≤ 0.3,≤ 0.3,≤ 0.3,≤ 0.3,1 (active),1 (active),1 (active),1 (active),1 (active),1 (active),1 (active),1 (active),1 (active),1 (active),1 (active),1 (active),1 (active),1 (active),1 (active)
Nc1ncn([C@@H]2O[C@H](CO)[C@@H](O)[C@H]2O)c(=O)n1 [5-Azacytidine],1,3,1,1,9,1 (active),1 (active),1 (active),1 (active),1 (active),1 (active),1 (active),1 (active),1 (active),1 (active),1 (active),1 (active),1 (active),1 (active),1 (active)
COc1cc(Br)c(Nc2nc(-c3c(C)nc4ncccn34)cs2)c(Br)c1,1,1,1,1,1,1 (active),1 (active),1 (active),1 (active),1 (active),1 (active),1 (active),1 (active),1 (active),1 (active),1 (active),1 (active),1 (active),1 (active),1 (active)
O=C(CCCCCCC(=O)Nc1ccccc1)NO,≤ 0.3,1,1,1,1,1 (active),1 (active),1 (active),1 (active),1 (active),1 (active),1 (active),1 (active),1 (active),1 (active),1 (active),1 (active),1 (active),1 (active),1 (active)
C[C@H]1[C@H]2CC[C@H]3[C@@H]4CC=C5C[C@@H](N(C)C)CC[C@]5(C)[C@H]4CC[C@]23CN1C [Conessine],1,9,1,3,1,1 (active),1 (active),1 (active),1 (active),1 (active),1 (active),1 (active),1 (active),1 (active),1 (active),1 (active),1 (active),1 (active),1 (active),1 (active)
C=CC(=O)Nc1cccc(Nc2nc(Nc3ccc(OCCOC)cc3)ncc2F)c1,3,3,9,3,9,1 (active),1 (active),1 (active),1 (active),1 (active),1 (active),1 (active),1 (active),1 (active),1 (active),1 (active),1 (active),1 (active),1 (active),1 (active)
OC[C@H]1O[C@@H](n2cnc3c(NCc4ccco4)ncnc32)[C@H](O)[C@@H]1O [Kinetin riboside],1,3,3,3,3,1 (active),1 (active),1 (active),1 (active),1 (active),1 (active),1 (active),1 (active),1 (active),1 (active),1 (active),1 (active),1 (active),1 (active),1 (active)
Oc1cccc(Nc2ccnc3cc(-c4cccc(CN5CCOCC5)c4)sc23)c1 [LCB 03-0110 dihydrochloride],1,3,1,3,1,1 (active),1 (active),1 (active),1 (active),1 (active),1 (active),1 (active),1 (active),1 (active),1 (active),1 (active),1 (active),1 (active),1 (active),1 (active)
